According to PubChem BioAssay (EPA / NIEHS):
The source holds several records for some structures; these can differ, active in one and inactive in another. Active and inactive are the calls of the source. How the source made its calls: active means hit-call score of the fitted dose curve at least 0.9, where 1 is the maximum; inactive means score below 0.9.

Legend:
[1] = BSK_3C_TissueFactor: BioMAP Diversity Plus: 3C Assay for Tissue Factor Biomarker Activity (AID 2282997); details: BioMAP 3C HUVEC, tissue factor biomarker readout; actives raise or lower the signal
Outline: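 Primary human umbilical vein endothelial cells in the 3C system were exposed to test chemical for 24 h, then Tissue Factor measured by ELISA. Activity was fitted bidirectionally against DMSO as negative control and baseline.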

[2] = BSK_3C_uPAR: BioMAP Diversity Plus: 3C Assay for Urokinase-type plasminogen activator receptor (uPAR) Biomarker Activity (AID 2282998); details: BioMAP 3C HUVEC, uPAR biomarker ELISA; actives raise or lower the signal
Outline: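 HUVEC primary cells; 24 h post-dose; uPAR by ELISA; gain or loss of signal fitted bidirectionally vs DMSO baseline.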

[3] = BSK_3C_VCAM1: BioMAP Diversity Plus: 3C Assay for Vascular cell adhesion molecule 1 (VCAM1) Biomarker Activity (AID 2282999); details: BioMAP 3C HUVEC, VCAM1 ELISA, cytokine-stimulated; actives raise or lower the signal
Outline: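 Human umbilical vein endothelial cells (3C system), biomarker read by ELISA 24 h after dosing; bidirectional fit against DMSO baseline. Cytotoxicity tracked by SRB total-protein staining in parallel cultures at biomarker time.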

[4] = BSK_4H_Eotaxin3: BioMAP Diversity Plus: 4H Assay for Eotaxin 3 Biomarker Activity (AID 2283000); details: primary human endothelial cells (HUVEC); actives raise or lower the signal;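 further: CCL26 protein level quantified by ELISA in parallel with SRB cytotoxicity check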
Outline: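 HUVEC, 24 h post-dose, ELISA for Eotaxin-3/CCL26. Gain or loss of signal fitted bidirectionally vs DMSO baseline.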

[5] = BSK_3C_Proliferation: Cell Proliferation Assessment in the BioMAP Diversity Plus: 3C Assay (AID 2283006); details: primary human endothelial cells (HUVEC)
Outline: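 Read-out is total protein by SRB absorbance at 560 nm, taken as a proxy for relative cell number. Primary human umbilical vein endothelium cultured below confluence was dosed for 48 h, TCA-fixed and SRB-stained; curves were fitted bidirectionally versus DMSO.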

[6] = read-out: E-selectin (Homo sapiens) (UniProt P16581); assay: BSK_3C_Eselectin: BioMAP Diversity Plus: 3C Assay for Eselectin Biomarker Activity (AID 2283015); details: primary human endothelial cells (HUVEC); actives raise or lower the signal;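 further: cell surface E-selectin protein quantified by ELISA 24 h after dosing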
Outline: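 Primary human umbilical vein endothelial cells (3C system) were dosed with chemical and cell-surface E-selectin measured by ELISA 24 h later. Bidirectional curve fitting used DMSO as negative control and baseline.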

[7] = read-out: Interleukin-1 alpha (IL1a), IL1A (gene 3552); assay: BSK_BE3C_IL1a: BioMAP Diversity Plus: BE3C Assay for Interleukin-1 alpha (IL1a) Biomarker Activity (AID 2283016); details: primary human bronchial epithelial cells; actives raise or lower the signal
Outline: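 BE3C primary human bronchial epithelium; cpd 24 h; IL-1a by ELISA; bidirectional fit vs DMSO; parallel SRB (0.1% SRB, 10% TCA fix, 560 nm) for cytotoxicity.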

[8] = read-out: Monocyte Chemoattractant Protein-1 (MCP1), CCL2 (gene 6347); assay: BSK_3C_MCP1: BioMAP Diversity Plus: 3C Assay for Monocyte Chemoattractant Protein-1 (MCP1) Biomarker Activity (AID 2283017); details: primary human endothelial cells (HUVEC); actives raise or lower the signal
Outline: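 Primary human umbilical vein endothelial cells (3C system) were exposed to test chemical for 24 h, after which MCP-1 was quantified by ELISA. Activity was fitted bidirectionally against DMSO as negative control and baseline.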

[9] = read-out: Monocyte Chemoattractant Protein-1 (MCP1), CCL2 (gene 6347); assay: BSK_4H_MCP1: BioMAP Diversity Plus: 4H Assay for Monocyte Chemoattractant Protein-1 (MCP1) Biomarker Activity (AID 2283018); details: primary human endothelial cells (HUVEC); actives raise or lower the signal
Outline: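 ELISA read-out of MCP-1 from human vascular endothelial primary cells taken at 24 hours after compound exposure. Activity was fitted in both directions relative to DMSO, which served as negative control.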

[10] = read-out: Human Leukocyte Antigen - DR isotype (HLADR), HLA-DRA (gene 3122); assay: BSK_3C_HLADR: BioMAP Diversity Plus: 3C Assay for Human Leukocyte Antigen - DR isotype (HLADR) Biomarker Activity (AID 2283019); details: primary human endothelial cells (HUVEC); actives raise or lower the signal;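 further: ELISA of cell-surface HLA-DR on HUVEC 24 h after dosing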
Outline: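 Primary human umbilical vein endothelial cells (3C system) were dosed with compound and cell-surface HLA-DR was quantified by ELISA at 24 h. Activity was fitted bidirectionally against DMSO as negative control and baseline.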

[11] = read-out: Interleukin-8 (IL8), CXCL8 (gene 3576); assay: BSK_3C_IL8: BioMAP Diversity Plus: 3C Assay for Interleukin-8 (IL8) Biomarker Activity (AID 2283020); details: primary human endothelial cells (HUVEC); actives raise or lower the signal
Outline: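 ELISA read-out of IL-8 from human umbilical vein endothelium, measured 24 h after chemical dosing. Activity is expressed relative to DMSO negative control, with both increases and decreases fitted.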

[12] = read-out: Monokine induced gamma interferon (MIG), CXCL9 (gene 4283); assay: BSK_3C_MIG: BioMAP Diversity Plus: 3C Assay for Monokine induced gamma interferon (MIG) Biomarker Activity (AID 2283021); details: primary human endothelial cells (HUVEC); actives raise or lower the signal
Outline: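 Read-out is ELISA detection of MIG on human umbilical vein endothelial cells, taken 24 h after dosing. Gain or loss of signal was scored relative to DMSO controls using bidirectional curve fitting.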

[13] = BSK_3C_SRB: Viability Assessment in the BioMAP Diversity Plus: 3C Assay (AID 2283023); details: primary human endothelial cells (HUVEC);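 further: fitted both ways against DMSO so a hit may be signal rise or drop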
Outline: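 Primary human umbilical vein endothelial cells in the 3C system were read 24 h after compound dosing. Total protein was stained with 0.1% sulforhodamine B after 10% TCA fixation and read at 560 nm, with bidirectional fitting against DMSO as baseline.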

[14] = read-out: Pselectin, SELP (gene 6403); assay: BSK_4H_Pselectin: BioMAP Diversity Plus: 4H Assay for Pselectin Biomarker Activity (AID 2283026); details: primary human endothelial cells (HUVEC); actives raise or lower the signal
Outline: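 ELISA read-out of P-selectin on human umbilical vein endothelium after 24 h of dosing. Values derive from bidirectional fitting relative to DMSO. Parallel SRB protein staining flagged overt cytotoxicity.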

[15] = BSK_4H_SRB: Viability Assessment in the BioMAP Diversity Plus: 4H Assay (AID 2283027); details: primary human endothelial cells (HUVEC);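 further: cells exposed to compound for 24 h before staining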
Outline: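 Human umbilical vein endothelial cells, 24 h after chemical dosing; total protein measured by 0.1% sulforhodamine B staining after 10% TCA fixation, read at 560 nm. Bidirectional fitting against DMSO.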

[16] = BSK_BE3C_SRB: Viability Assessment in the BioMAP Diversity Plus: BE3C Assay (AID 2283028); details: primary human bronchial epithelial cells
Outline: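 Human primary bronchial epithelial cells were exposed to test chemicals for 24 h. Total protein in parallel cultures was then measured by staining with 0.1% sulforhodamine B after 10% TCA fixation, with absorbance read at 560 nm. Activity was fitted bidirectionally against DMSO.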

[17] = read-out: Thrombomodulin, THBD (gene 7056); assay: BSK_3C_Thrombomodulin: BioMAP Diversity Plus: 3C Assay for Thrombomodulin Biomarker Activity (AID 2283029); details: primary human endothelial cells (HUVEC); actives raise or lower the signal
Outline: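 Read-out is ELISA of thrombomodulin on human umbilical vein endothelium 24 h after chemical dosing. Gain or loss of signal is scored relative to DMSO. Overt cytotoxicity is checked in parallel cultures by sulforhodamine B staining.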

[18] = read-out: Urokinase-type plasminogen activator receptor (uPAR), PLAUR (gene 5329); assay: BSK_4H_uPAR: BioMAP Diversity Plus: 4H Assay for Urokinase-type plasminogen activator receptor (uPAR) Biomarker Activity (AID 2283030); details: primary human endothelial cells (HUVEC); actives raise or lower the signal
Outline: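 Primary human umbilical vein endothelial cells were exposed to chemical for 24 h before cell-surface uPAR was quantified by ELISA. Activity was fitted bidirectionally against the DMSO negative control baseline.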

[19] = read-out: Vascular endothelial growth factor receptor 2 (Homo sapiens) (UniProt P35968); assay: BSK_4H_VEGFRII: BioMAP Diversity Plus: 4H Assay for Vascular endothelial growth factor receptor 2 (VEGFR2) Biomarker Activity (AID 2283031); details: primary human endothelial cells (HUVEC); actives raise or lower the signal;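 on AC50: cell-surface VEGFR2 protein level quantified by ELISA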
Outline: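 Primary human umbilical vein endothelial cells in the BioMAP 4H system were dosed with test chemical, and 24 h later VEGFRII was measured by ELISA. Activity was fitted bidirectionally against DMSO as negative control and baseline.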

[20] = read-out: Human Leukocyte Antigen - DR isotype (HLADR), HLA-DRA (gene 3122); assay: BSK_BE3C_HLADR: BioMAP Diversity Plus: BE3C Assay for Human Leukocyte Antigen - DR isotype (HLADR) Biomarker Activity (AID 2283032); details: primary human bronchial epithelial cells; actives raise or lower the signal
Outline: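 ELISA read-out of HLA-DR on human lung bronchial epithelial primary cells, measured 24 h post-dosing. Both increases and decreases were scored relative to DMSO vehicle.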

[21] = read-out: Vascular cell adhesion molecule 1 (VCAM1), VCAM1 (gene 7412); assay: BSK_4H_VCAM1: BioMAP Diversity Plus: 4H Assay for Vascular cell adhesion molecule 1 (VCAM1) Biomarker Activity (AID 2283033); details: primary human endothelial cells (HUVEC); actives raise or lower the signal;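 further: cell-surface VCAM-1 protein measured by ELISA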
Outline: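 ELISA read-out of VCAM-1 on human umbilical vein endothelium 24 hours after chemical dosing; gain or loss of signal was fitted relative to DMSO, with sulforhodamine B staining of parallel cultures flagging overt cytotoxicity.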

[22] = read-out: Interferon-gamma inducible Protein 10 (IP10), CXCL10 (gene 3627); assay: BSK_BE3C_IP10: BioMAP Diversity Plus: BE3C Assay for Interferon-gamma inducible Protein 10 (IP10) Biomarker Activity (AID 2283034); details: primary human bronchial epithelial cells; actives raise or lower the signal
Outline: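 Chemical is dosed onto human lung bronchial epithelial primary cells, cultures are incubated 24 h, and IP-10 is then quantified by ELISA. Gain or loss of signal is fitted in both directions relative to DMSO.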

[23] = read-out: Monokine induced gamma interferon (MIG), CXCL9 (gene 4283); assay: BSK_BE3C_MIG: BioMAP Diversity Plus: BE3C Assay for Monokine induced gamma interferon (MIG) Biomarker Activity (AID 2283035); details: primary human bronchial epithelial cells; actives raise or lower the signal;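 further: MIG protein measured by ELISA in BE3C cultures after 24 h of dosing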
Outline: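 Primary human bronchial epithelial cells treated for 24 h; MIG levels measured by ELISA, fitted bidirectionally versus DMSO. Parallel SRB total-protein staining assessed cytotoxicity.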

[24] = read-out: Plasminogen activator inhibitor-1 (PAI1), SERPINE1 (gene 5054); assay: BSK_BE3C_PAI1: BioMAP Diversity Plus: BE3C Assay for Plasminogen activator inhibitor-1 (PAI1) Biomarker Activity (AID 2283037); details: primary human bronchial epithelial cells; actives raise or lower the signal
Outline: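 Primary human lung bronchial epithelial cells; chemical dosing; 24 h; PAI-1 measured by ELISA; bidirectional fit referenced to DMSO as negative control.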

[25] = read-out: urokinase plasminogen activator (uPA), PLAU (gene 5328); assay: BSK_BE3C_uPA: BioMAP Diversity Plus: BE3C Assay for urokinase plasminogen activator (uPA) Biomarker Activity (AID 2283038); details: primary human bronchial epithelial cells; actives raise or lower the signal;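 further: uPA protein level quantified by ELISA in cell cultures; uPA read one day after compound addition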
Outline: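 Human primary bronchial epithelial cells were exposed to chemical for 24 h, then uPA levels were measured by ELISA. Responses were fitted bidirectionally against DMSO as negative control and baseline. Parallel SRB staining of total protein gauged overt cytotoxicity.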

[26] = read-out: Urokinase-type plasminogen activator receptor (uPAR), PLAUR (gene 5329); assay: BSK_BE3C_uPAR: BioMAP Diversity Plus: BE3C Assay for Urokinase-type plasminogen activator receptor (uPAR) Biomarker Activity (AID 2283039); details: primary human bronchial epithelial cells; actives raise or lower the signal;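 further: cells exposed to compound for one day before measurement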
Outline: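 Human bronchial epithelial primary cells; chemical exposure 24 h; uPAR by ELISA; bidirectional fit vs DMSO control.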

[27] = read-out: Interleukin-6 (IL6), IL6 (gene 3569); assay: BSK_CASM3C_IL6: BioMAP Diversity Plus: CASM3C Assay for Interleukin-6 (IL6) Biomarker Activity for (AID 2283040); details: primary human coronary artery smooth muscle cells; actives raise or lower the signal

Measured: AC50

Sequence of E-selectin (Homo sapiens) (P16581 whole entry, looked up): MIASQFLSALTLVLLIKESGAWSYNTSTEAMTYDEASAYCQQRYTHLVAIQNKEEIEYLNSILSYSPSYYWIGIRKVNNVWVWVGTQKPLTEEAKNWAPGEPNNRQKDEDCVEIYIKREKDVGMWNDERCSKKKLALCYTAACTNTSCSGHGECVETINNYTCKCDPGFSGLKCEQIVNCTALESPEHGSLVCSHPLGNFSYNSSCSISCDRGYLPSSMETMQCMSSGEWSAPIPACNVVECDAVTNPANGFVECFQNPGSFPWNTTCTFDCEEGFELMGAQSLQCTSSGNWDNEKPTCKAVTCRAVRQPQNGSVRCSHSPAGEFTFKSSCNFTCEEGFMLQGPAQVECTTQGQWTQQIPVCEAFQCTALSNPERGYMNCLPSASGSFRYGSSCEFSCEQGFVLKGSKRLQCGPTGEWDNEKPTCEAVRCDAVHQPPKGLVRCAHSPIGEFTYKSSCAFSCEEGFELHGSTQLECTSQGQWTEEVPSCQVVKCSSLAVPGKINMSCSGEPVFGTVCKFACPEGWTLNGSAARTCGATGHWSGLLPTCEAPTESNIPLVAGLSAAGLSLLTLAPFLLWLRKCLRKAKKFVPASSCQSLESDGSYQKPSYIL

CCCC[N+](CCCC)(CCCC)CCCC
inactive: [1] | [2] | [3] | [4] | [5] | [6] | [7] | [8] | [9] | [10] | [11] | [12] | [13] | [14] | [15] | [16] | [17] | [18] | [19] | [20] | [21] | [22] | [23] | [24] | [25] | [26] | [27]
active: [19] 2.14 µM
